# Screening results from PubChem.
# Methyltransferases = Primary Screen for Target Class Profiling of Small Molecule Inhibitors of Methyltransferases. purified enzyme, MTase-Glo SAH luminescence; active compounds read low. calls only at 40 µM. 25,000 compounds, 3.9% hits. AID 1745853, 2022; call rule not given here
#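 Each enzyme was reacted with SAM and its substrate, with compounds tested once at 40 uM; SAH formed was read by MTase-Glo luminescence.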
# Starred values were filed as active, the others as inactive; i = inactive; + = active, no number. The sample as a whole holds a higher share of hits than the screen did. On the % scale 0 is the no-effect control and ±100 the full control effect.
SMILES,Methyltransferases
CCOc1ccc(C(=O)CSc2nnc3n(C)c(=O)c4ccc(C(=O)NC(C)CC)cc4n23)cc1 (configuration not stated),i
O=C(CCc1nnc2n(Cc3ccc(Cl)cc3)c(=O)c3ccccc3n12)Nc1ccccc1,i
O=C(NC1CCCCC1)N1CCc2n[nH]c(=O)n2CC1,i
COc1ccccc1CNC(=O)CCn1ccc2cc(S(=O)(=O)N3CCC(C)CC3)ccc21,i
COc1cccc([S+](=O)([O-])N2CCN(CCn3nc4n(c3=O)CCCC4)CC2)c1,i
COC(=O)c1cc2n(n1)CC(C)(C(=O)NC1CCCCCC1)N(Cc1cccc(C)c1)C2=O (configuration not stated),i
O=C(CN1C(=O)C(c2ccccc2)=NC12CCCC2)NC1CCCC1,i
Cc1ccc(CN2CCN(Cc3ccc(=O)n(C)c3)CC2)cc1,i
CC(C)CN1C(=O)N(Cc2ccccn2)C(=O)C12CCN(Cc1ccc3c(c1)CCO3)CC2,i
CC1OC(OCC2OC(OC3CCC4(C)C(CCC5(C)C4CC=C4C6CC(C)(C)CCC6(C(=O)OC6OC(CO)C(O)C(O)C6O)CCC45C)C3(C)CO)C(O)C(O)C2O)C(O)C(O)C1O (configuration not stated),i
OCc1ccccc1O[C@@H]1O[C@H](CO)[C@@H](O)[C@H](O)[C@H]1O,i
CC(O)C(=O)/C=C/C=C/C(=O)OC1C=C2COC(=O)C2(O)C2(C)CCCC(C)(C)C12 (configuration not stated),i
CC(C)(O)c1ccccc1CC[C@@H](SCC1(CC(=O)O)CC1)c1cccc(/C=C/c2ccc3ccc(Cl)cc3n2)c1,+
C=C(C(=O)O[C@H]1C/C(C)=C/CC/C(CO)=C/[C@H]2OC(=O)C(=C)[C@H]12)C(O)CO (some centres not stated),i
CN1C(=O)c2cc(NC(=O)C3CCN(S(=O)(=O)N4CCCC4)CC3)ccc2N2CCN=C12,i
CC1(C(=O)NC2CCCCCCC2)Cn2c(cc3sccc32)C(=O)N1c1cccc(Cl)c1 (configuration not stated),i
COCCNC(=O)C1(C)Cn2c(nc3ccccc32)C(=O)N1CCc1ccc(Cl)cc1 (configuration not stated),i
C=C1C(=O)OC2C1CCC1(C)C(O)CCC(=C)C21 (configuration not stated),+
NC(Cc1c[nH]c2ccccc12)C(=O)O (configuration not stated),i
Cc1ccccc1Cn1nc2n(Cc3ccccc3)c(=O)c3ccc(C(=O)NCC(C)C)cc3n2c1=O,i
Cc1cccc(S(=O)(=O)N2CCC[C@@H]2CCN2CCC(C)CC2)c1,i
N#Cc1cc(-c2ccnc(Nc3ccc(N4CCOCC4)cc3)n2)ccc1OC1CCOCC1,i
Cc1cc(C(=O)N2CCc3ncnc(N4CCOCC4)c3CC2)n(C)n1,i
CCN1CCN(Cc2ccc(-c3cc4c(N[C@H](C)c5ccccc5)ncnc4[nH]3)cc2)CC1,+
CNC(=O)[C@H]1O[C@@H](n2cnc3c(NCc4ccc(N)cc4)ncnc32)[C@H](O)[C@@H]1O,i
SMILES,Methyltransferases
CC(C)(C)Cn1c(N)nc2ccc(-c3[nH]c(C(C)(C)C)nc3-c3ccc(F)cc3)nc21,+
CCNC(=O)N1C[C@@H](F)[C@@H](OCc2nc3ccc(F)cc3[nH]2)C1,i
CCn1nc(CNC(=O)Cc2ccccc2F)c2ccccc21,i
CC1(C(=O)NCc2ccccc2)Cn2c(cc3ccccc32)C(=O)N1Cc1ccco1 (configuration not stated),i
CCCCN1C(=O)CSc2c(c3ccccc3n2C)C1C(=O)NCc1ccccc1OC (configuration not stated),i
COc1ccccc1CNC(=O)C1(C)Cn2nc(-c3ccccc3)cc2C(=O)N1Cc1ccc(SC)cc1 (configuration not stated),i
Cn1cc(-c2cnn3c(N)c(Br)c([C@@H]4CCCNC4)nc23)cn1,+
COc1cc2ncnc(Nc3ccc(O)cc3)c2cc1OC,i
O=C(CCN1CCCCO1)N1CCOC(CCCc2ccccc2)C1 (configuration not stated),i
O=S(=O)(NCCn1c(CCc2ccccc2)nc2ccccc21)c1ccccc1Cl,i
CC(C)CNC(=O)c1ccc2c(=O)n(C(C)C)c3nn(CC(=O)NC4CCCC4)c(=O)n3c2c1,i
CC1CCN(CCCNC(=O)CCc2nnc3n(Cc4ccccc4Cl)c(=O)c4ccccc4n23)CC1,+
COc1ccc(OCC(O)CN2CCC(=O)N(CC3CC3)Cc3cc(OC)ccc32)cc1 (configuration not stated),i
Cc1ccc(C)c(CN2CC(=O)N(Cc3ccc(Cl)cc3)c3ccccc3S2(=O)=O)c1,i
